# Assay results from PubChem BioAssay AID652175 (National Center for Advancing Translational Sciences (NCATS), 2013).
# “And” between values parts separate entries of the source, which are not always exact repeats. Identical values can stand only once. Inconclusive results are not listed. Where a call stands in place of a potency, no number is given. The source made the active and inactive calls. Calls follow the shape of the dose curve; as a rule, active = well fitted inhibition curve with a large enough effect; inconclusive = small, poorly fitted or top-dose-only effect; inactive = no such curve, though single readings can be large or run the other way.
# Assay: qHTS Assay for Lipid Storage Modulators: S3 Assay against Probe and Analogs
# Conditions: Drosophila S3 cells, BODIPY lipid droplet fluorescence, 18-24 h, oleic acid added to induce droplets; series mostly up to 46.1 µM
# Outline: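 Lipid droplet accumulation by BODIPY 493/503 intensity over Cell Tracker Red cell signal, on an Acumen laser cytometer, in embryonic Drosophila S3 cells. Oleic acid added with compounds; 18-24 h, 25 °C. Triacsin C, 20 uM, defines 100% inhibition.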
row,SMILES,Potency
1,O=C(NCCc1ccc2c(c1)OCO2)c1cc2sccc2[nH]1,inactive
2,CCn1c(C(=O)NCc2ccc(OC)c(OC)c2)cc2sccc21,inactive
3,CCOc1ccc(CCNC(=O)c2cc3c(s2)CCC3)cc1OCC,332 nM (active)
4,CCOc1ccc(CCNC(=O)c2cc3sccc3n2C(C)C)cc1OCC,187 nM (active)
5,CCOc1ccc(CCNC(=O)c2cnon2)cc1OCC,inactive
6,O=C(NC1CCCc2c1cnn2-c1ccc(F)cc1F)c1cccs1 (centres undefined),14.8 nM (active)
7,CCOc1cc(CCNC(=O)c2cc3sccc3n2Cc2ccccc2)cc(F)c1OCC,33.2 nM (active)
8,CC(C)(NC(=O)Nc1ccccc1Cl)C(=O)N1CCC(C(=O)O)CC1,inactive
9,O=C(NC1CCCc2c1cnn2-c1ccc(F)cc1F)C1CCCCC1 (centres undefined),inactive
10,CCOc1ccc(CCNC(=O)C2=C(C)OCCO2)cc1OCC,inactive
11,CCOc1ccc(CCNC(=O)c2ccnn2Cc2cccc(C)c2)cc1OCC,inactive
12,CCOc1ccc(CCNC(=O)c2ccc3[nH]ccc3c2)cc1OCC,inactive
13,CCOC(=O)C1CCN(C(=O)C(C)(C)NC(=O)Nc2ccc([N+](=O)[O-])cc2)CC1,inactive
14,CCOC(=O)C1CCN(C(=O)C(C)(C)NC(=O)Nc2ccc3sccc3c2)CC1,inactive
15,O=C(NC1CCCc2c1cnn2-c1ccc(F)cc1F)c1ccccc1 (centres undefined),20.9 nM (active) and 26.4 nM (active)
16,CCOC(=O)C1CCN(C(=O)C2(NC(=O)Nc3ccccc3Cl)CC2)CC1,inactive
17,CCOc1ccc(CCNC(=O)c2cc3sccc3[nH]2)cc1OCC,inactive
18,CN(C)CC(=O)NC1CCCc2c1cnn2-c1ccc(F)cc1F (centres undefined),inactive
19,O=C(NC1CCCc2c1cnn2-c1ccc(F)cc1F)c1ccccn1 (centres undefined),23.5 nM (active) and 4.7 nM (active)
20,O=C(NC1CCCc2c1cnn2-c1ccc(F)cc1F)c1ccncc1 (centres undefined),inactive
21,CC(C)(C)OC(=O)N1CCCCC1C(=O)NC1CCCc2c1cnn2-c1ccc(F)cc1F (centres undefined),inactive
22,CN(C)Cc1ccc(-c2nc3cccc4c3n2CCNC4=O)cc1,inactive
23,CCOC(=O)C1CCN(C(=O)C(C)(C)NC(=O)Nc2cccc(-c3csc(C)n3)c2)CC1,inactive
24,CCOc1cc2c(cc1OCC)CN(C(=O)c1cc3sccc3n1Cc1ccccc1)CC2,1320 nM (active)
25,CCOc1ccc(CCNC(=O)c2cc3sccc3n2Cc2ccccc2)c(F)c1OCC,inactive
26,CCOC(=O)C1CCN(C(=O)C(C)(C)NC(=O)Nc2cccc(OC)c2)CC1,inactive
27,CCOc1ccc(CCNC(=O)c2cc3sccc3n2CCN2CCN(C)CC2)cc1OCC,332 nM (active)
28,O=C(NCCc1ccc2c(c1)OCO2)c1cc2sccc2n1Cc1ccccc1,inactive
29,CCOC(=O)C1CCN(C(=O)C(C)(C)NC(=O)Nc2ccc(Cl)cc2Cl)CC1,1480 nM (active)
